This is an account of results in PubChem BioAssay (Tox21).

Molecules are shown by their SMILES. Several values for one entry are separate records, joined by “and”; a condition that tells them apart may be missing. Identical values can stand only once. Some structures have more than one record in an assay (separate samples or runs), and their calls can disagree. Activity calls are given as the source filed them. Unless noted, the call rests on the fitted dose curve; in most records, active means well fitted curve in the direction sought with a large enough effect in the repeat runs; inconclusive means weak or mixed curves; inactive means no such curve, though single readings can be large; an effect the other way counts as inactive or inconclusive.

Assay [1] can be described thus: qHTS assay to identify small molecule antagonists of the thyroid receptor (TR) signaling pathway - cell viability counter screen (AID 743064). Further: nearly all actives have a fitted effect of over 50% in size. Further: potency means the concentration at half of the fitted maximal effect. An outline of the steps: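 Fluorescence from CellTiter-Fluor, added after 23.5 h exposure at 37 °C, reported viability of GH3.TRE-Luc cells co-treated with compound and 1 nM T3. Measured in the same wells as the luciferase TR readout.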

The target of assay [2] is Estrogen receptor (Homo sapiens) (UniProt P03372). As to the kind of experiment: qHTS assay to identify small molecule antagonists of the estrogen receptor alpha (ER-alpha) signaling pathway (AID 743069; active means well fitted curve in the direction sought with a large enough effect in the signal ratio in the repeat runs, not every such curve was filed as active; inconclusive means weak or mixed curves, or effect the other way; inactive means no such curve, though single readings can be large or run the other way; the % refers to the signal ratio; further: potency means the concentration at half of the fitted maximal effect). An outline of the steps:
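Compound effects are measured against 17beta-estradiol stimulation in HEK293 cells with a UAS-controlled beta-lactamase reporter for ER-alpha. Exposure lasts 18 hr at 37C; LiveBLAzer B/G FRET substrate follows for 2 hr at room temperature.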

The nature of assay [3]: qHTS assay to identify small molecule antagonists of the estrogen receptor alpha (ER-alpha) signaling pathway - cell viability counter screen (AID 743074; calls by dose curve;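 further: HEK293 cells carrying ER-alpha-UAS-bla reporter stimulated with 17beta-estradiol; nearly all actives have a fitted effect of over 45% in size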).
The target in assay [4] is Estrogen receptor (Homo sapiens) (UniProt P03372). As to the kind of experiment: qHTS assay to identify small molecule agonists of the estrogen receptor alpha (ER-alpha) signaling pathway (AID 743075; calls by dose curve; further: potency means the concentration at half of the fitted maximal effect).
Chain of Estrogen receptor (Homo sapiens) (P03372 whole entry, looked up): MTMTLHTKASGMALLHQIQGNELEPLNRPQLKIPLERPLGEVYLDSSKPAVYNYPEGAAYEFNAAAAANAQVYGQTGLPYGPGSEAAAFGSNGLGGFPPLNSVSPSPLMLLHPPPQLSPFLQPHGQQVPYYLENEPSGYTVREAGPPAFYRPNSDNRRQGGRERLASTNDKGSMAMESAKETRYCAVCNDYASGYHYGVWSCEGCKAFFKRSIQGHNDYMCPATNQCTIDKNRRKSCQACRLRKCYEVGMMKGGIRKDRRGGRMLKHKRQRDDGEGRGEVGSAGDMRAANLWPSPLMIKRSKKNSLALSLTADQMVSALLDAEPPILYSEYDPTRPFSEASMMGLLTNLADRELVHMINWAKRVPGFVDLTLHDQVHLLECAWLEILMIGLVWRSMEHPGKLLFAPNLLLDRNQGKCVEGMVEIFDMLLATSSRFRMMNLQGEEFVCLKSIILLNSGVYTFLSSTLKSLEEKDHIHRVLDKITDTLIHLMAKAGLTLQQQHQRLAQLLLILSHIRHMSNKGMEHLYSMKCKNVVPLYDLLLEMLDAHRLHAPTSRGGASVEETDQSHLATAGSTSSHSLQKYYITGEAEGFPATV
The target is the same in assay [5]. As to the kind of experiment: qHTS assay to identify small molecule agonists of the estrogen receptor alpha (ER-alpha) signaling pathway using the BG1 cell line (AID 743079). Further: nearly all actives have a fitted effect of over 20% in size. Further: potency means the concentration at half of the fitted maximal effect.
Assay [6] in a line: qHTS assay to identify small molecule antagonists of the estrogen receptor alpha (ER-alpha) signaling pathway using the BG1 cell line - cell viability counter screen (AID 743081).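 Further: compound given together with 17beta-estradiol as the ER stimulus; nearly all actives have a fitted effect of over 45% in size.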 Further: potency means the concentration at half of the fitted maximal effect.
The next assay concerns the target Aromatase (Homo sapiens) (UniProt P11511). As to the kind of experiment: qHTS assay to identify aromatase inhibitors (AID 743083). Further: series mostly up to about 70 µM; nearly all actives have a fitted effect of over 55% in size.
The nature of assay [7]: qHTS assay to identify aromatase inhibitors - cell viability counter screen (AID 743084).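 Further: cells stimulated with testosterone during compound exposure; nearly all actives have a fitted effect of over 55% in size.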 Further: potency means the concentration at half of the fitted maximal effect.
A short description of assay [8]: qHTS assay to identify small molecule that activate the aryl hydrocarbon receptor (AhR) signaling pathway - cell viability counter screen (AID 743086). Further: nearly all actives have a fitted effect of over 45% in size. Further: potency means the concentration at half of the fitted maximal effect. An outline of the steps: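 Cytotoxicity counter screen: CellTiter-Fluor signal (30 min, 37 C) in 4000 HepG2 cells/well carrying the DRE-luciferase reporter, following 24 h compound exposure at 37 C.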
Assay [9] has as its target Peroxisome proliferator-activated receptor gamma (Homo sapiens) (UniProt P37231). As to the kind of experiment: qHTS assay to identify small molecule agonists of the peroxisome proliferator-activated receptor gamma (PPARg) signaling pathway (AID 743094; active means well fitted activation curve with a large enough effect in the signal ratio in the repeat runs, not every such curve was filed as active; inconclusive means weak or mixed curves, or effect the other way; inactive means no such curve, though single readings can be large or run the other way; the % refers to the signal ratio; further: potency means the concentration at half of the fitted maximal effect). An outline of the steps: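 GeneBLAzer PPARg UAS-bla HEK293H cells carrying a stably integrated beta-lactamase reporter were pre-incubated 5 h at 37C, then exposed to compounds in DMSO for 17 h at 37C; LiveBLAzer B/G FRET substrate was added for 1 h at room temperature and fluorescence read.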

Assay [10] shares this target. As to the kind of experiment: qHTS assay to identify small molecule antagonists of the peroxisome proliferator-activated receptor gamma (PPARg) signaling pathway (AID 743191; calls by dose curve; further: series mostly up to about 63 µM; nearly all actives have a fitted effect of over 30% in size). In a few lines: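 Beta-lactamase reporter under UAS control in HEK293H PPARg-bla cells; compound treatment 17 h at 37C. Read-out: fluorescence intensity after 1 h room-temperature incubation with LiveBLAzer B/G FRET substrate.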

Assay [11] is described as follows: qHTS assay to identify small molecule antagonists of the peroxisome proliferator-activated receptor gamma (PPARg) signaling pathway - cell viability counter screen (AID 743194). Further: nearly all actives have a fitted effect of over 55% in size. In a few lines:
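Viability was measured as CellTiter-Glo luminescence in GeneBLAzer PPARg UAS-bla HEK293H cells. These cells had been exposed 17 h at 37 C to compounds together with rosiglitazone at 50 nM final, with the beta-lactamase readout taken in the same wells.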

Assay [12] is described as follows: qHTS assay for small molecule agonists of the antioxidant response element (ARE) signaling pathway (AID 743202; active means well fitted activation curve with a large enough effect in the signal ratio in the repeat runs, not every such curve was filed as active; inconclusive means weak or mixed curves, or effect the other way; inactive means no such curve, though single readings can be large or run the other way; the % refers to the signal ratio; further: potency means the concentration at half of the fitted maximal effect). In a few lines: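 An ARE-responsive beta-lactamase gene stably integrated in HepG2 cells serves as reporter. After 5 h plating and 16 h compound incubation at 37 C, fluorescence of the B/G FRET substrate was measured.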
Assay [13] in a line: qHTS assay for small molecule agonists of the antioxidant response element (ARE) signaling pathway - cell viability counter screen (AID 743203; calls by dose curve; further: nearly all actives have a fitted effect of over 55% in size). An outline of the steps: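 CellSensor ARE-bla HepG2 cells, 2,000 per well, rested 5 hrs at 37C/5% CO2, then exposed to compound in DMSO for 16 hrs; viability read as CellTiter-Glo luminescence after 30 min at room temperature, in the reporter wells.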

Assay [14] in a line: qHTS assay for small molecule activators of the heat shock response signaling pathway - cell viability counter screen (AID 743209). Further: nearly all actives have a fitted effect of over 50% in size. An outline of the steps:
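CellSensor HSE-bla HeLa cells, plated overnight at 37 C/5% CO2, were exposed to compounds in DMSO for 5 h at 37 C. Viability was then read in the same wells by CellTiter-Glo luminescence after 30 min at room temperature.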

Assay [15] is described as follows: qHTS assay for small molecule activators of the heat shock response signaling pathway (AID 743210; active means well fitted activation curve with a large enough effect in the signal ratio in the repeat runs, with a control signal flat, not every such curve was filed as active; inconclusive means weak or mixed curves; the % refers to the signal ratio;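 further: HeLa cells with beta-lactamase reporter driven by heat shock elements; series mostly up to about 63 µM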). In a few lines:
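In HSE-bla HeLa cells, 5 h compound incubation (37 C) precedes addition of LiveBLAzer B/G substrate; after 2.5 h at room temperature, fluorescence intensity indicates reporter induction.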

Assay [16] is described as follows: qHTS assay to identify small molecule antagonists of the estrogen receptor alpha (ER-alpha) signaling pathway using the BG1 cell line (AID 743080; calls by dose curve;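 further: BG1 cells stimulated with 17beta-estradiol alongside compound; nearly all actives have a fitted effect of over 25% in size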; further: potency means the concentration at half of the fitted maximal effect). In a few lines: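 Luminescence from a 4×ERE-luciferase reporter in BG1-Luc-4E2 cells served as read-out. Cells, pre-cultured 5 days in stripped-serum phenol-red-free medium, were exposed to compound with 17beta-estradiol co-stimulation for 21.5 h at 37 C.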

Assay [17] can be described thus: qHTS assay to identify small molecule antagonists of the thyroid receptor (TR) signaling pathway (AID 743065). Further: nearly all actives have a fitted effect of over 55% in size. Further: potency means the concentration at half of the fitted maximal effect. In a few lines:
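Antagonism measured as loss of luciferase signal in GH3 cells stably carrying a TRE-luciferase reporter, co-treated with compound and T3 (1 nM final) for 23.5 h at 37 C. Viability was read in the same well by CellTiter-Fluor.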

In assay [18] the test system is thyroid hormone receptor (rat, GH3 cells). As to the kind of experiment: qHTS assay to identify small molecule agonists of the thyroid receptor (TR) signaling pathway (AID 743066; calls by dose curve).
In assay [19] the target is Aryl hydrocarbon receptor (Homo sapiens) (UniProt P35869). As to the kind of experiment: qHTS assay to identify small molecule that activate the aryl hydrocarbon receptor (AhR) signaling pathway (AID 743085). Further: nearly all actives have a fitted effect of over 15% in size. Further: potency means the concentration at half of the fitted maximal effect.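 On activation: HG2L7.5c1 human HepG2 liver cells with stably integrated DRE-driven firefly reporter; series mostly up to about 70 µM.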 An outline of the steps:
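Cell line HG2L7.5c1 (human hepatoma, 20× DRE-luc). Plated, 5 h 37C, compound/DMSO added, 24 h 37C. CellTiter-Fluor 30 min 37C → fluorescence; then ONE-Glo 30 min RT → luminescence.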

Chain of Peroxisome proliferator-activated receptor gamma (Homo sapiens) (P37231 whole entry, looked up): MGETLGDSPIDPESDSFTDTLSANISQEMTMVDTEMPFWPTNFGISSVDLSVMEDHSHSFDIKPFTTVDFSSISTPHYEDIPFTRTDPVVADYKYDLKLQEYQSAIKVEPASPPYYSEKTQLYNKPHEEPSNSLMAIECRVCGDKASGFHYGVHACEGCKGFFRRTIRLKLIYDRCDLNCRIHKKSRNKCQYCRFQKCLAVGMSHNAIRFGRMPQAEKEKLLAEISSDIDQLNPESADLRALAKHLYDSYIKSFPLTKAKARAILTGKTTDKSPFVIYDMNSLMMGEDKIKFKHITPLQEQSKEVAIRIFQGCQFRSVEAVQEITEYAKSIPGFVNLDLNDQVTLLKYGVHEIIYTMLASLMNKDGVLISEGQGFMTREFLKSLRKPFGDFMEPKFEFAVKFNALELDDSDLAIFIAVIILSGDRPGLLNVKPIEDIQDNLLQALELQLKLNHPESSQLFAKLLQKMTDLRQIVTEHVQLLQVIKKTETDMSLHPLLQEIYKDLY
Chain of Aryl hydrocarbon receptor (Homo sapiens) (P35869 whole entry, looked up): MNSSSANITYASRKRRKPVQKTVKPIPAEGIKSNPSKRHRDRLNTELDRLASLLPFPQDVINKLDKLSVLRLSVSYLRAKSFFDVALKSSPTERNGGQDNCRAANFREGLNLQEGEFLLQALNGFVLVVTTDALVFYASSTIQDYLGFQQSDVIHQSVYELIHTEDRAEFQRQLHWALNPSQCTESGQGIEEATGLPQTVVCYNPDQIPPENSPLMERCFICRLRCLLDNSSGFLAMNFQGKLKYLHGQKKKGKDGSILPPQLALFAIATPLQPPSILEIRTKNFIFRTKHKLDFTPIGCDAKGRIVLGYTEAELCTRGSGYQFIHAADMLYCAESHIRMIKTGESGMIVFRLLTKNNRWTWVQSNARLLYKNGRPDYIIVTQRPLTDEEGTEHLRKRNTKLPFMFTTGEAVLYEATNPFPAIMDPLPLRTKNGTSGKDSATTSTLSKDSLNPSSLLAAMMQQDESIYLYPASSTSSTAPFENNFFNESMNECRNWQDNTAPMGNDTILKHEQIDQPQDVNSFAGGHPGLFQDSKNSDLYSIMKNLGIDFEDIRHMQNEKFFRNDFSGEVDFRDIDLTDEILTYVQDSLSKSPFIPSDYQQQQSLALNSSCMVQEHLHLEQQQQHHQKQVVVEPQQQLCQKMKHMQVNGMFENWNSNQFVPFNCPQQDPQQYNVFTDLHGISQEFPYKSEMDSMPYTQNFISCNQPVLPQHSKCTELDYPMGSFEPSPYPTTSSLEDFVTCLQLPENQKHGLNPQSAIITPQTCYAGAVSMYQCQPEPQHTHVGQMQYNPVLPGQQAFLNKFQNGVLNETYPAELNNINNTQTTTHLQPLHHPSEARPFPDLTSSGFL
Chain of Aromatase (Homo sapiens) (P11511 whole entry, looked up): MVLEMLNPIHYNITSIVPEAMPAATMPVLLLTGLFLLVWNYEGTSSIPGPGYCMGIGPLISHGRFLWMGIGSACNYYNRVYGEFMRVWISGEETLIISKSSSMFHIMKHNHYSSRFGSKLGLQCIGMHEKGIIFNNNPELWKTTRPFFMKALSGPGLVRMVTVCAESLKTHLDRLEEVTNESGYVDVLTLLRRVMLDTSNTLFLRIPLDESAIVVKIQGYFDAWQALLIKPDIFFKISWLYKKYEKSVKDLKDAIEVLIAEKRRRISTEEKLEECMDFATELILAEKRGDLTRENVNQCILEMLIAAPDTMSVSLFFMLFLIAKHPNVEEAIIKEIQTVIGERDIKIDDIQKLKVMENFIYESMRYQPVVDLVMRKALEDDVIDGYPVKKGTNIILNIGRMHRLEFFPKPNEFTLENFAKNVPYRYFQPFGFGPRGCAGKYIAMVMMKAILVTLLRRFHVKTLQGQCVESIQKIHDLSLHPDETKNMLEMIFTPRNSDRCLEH

For `Nc1ccc(N=Nc2ccccc2)c(N)n1`, the Potency in [1] is 21.1 µM (active) and 34.6 µM (active); in [2] it was 49.2 µM [inhibitor] (active); in [4], 13.4 µM [inconclusive] (active) and inactive; in [5], 2.11 µM (active) and 2.45 µM (active) and 2.17 µM (active); in assay [6] it was 23.7 µM (active) and 54.8 µM (active); in assay [7], 27.4 µM (active) and 54.5 µM (active). Further, the Potency result in assay [12] was “inactive and 26.6 µM (active)”. Further, the result in assay [3], in assay [14] and in assay [15] was inactive. The Potency result (with Aromatase (Homo sapiens); in assay [8]; in [9]; in [10]; in assay [11]; in assay [13]) was “inactive” in each case.
As to `CC(=O)Oc1ccccc1C(=O)O`, the Potency result in assay [1], in [2], in assay [4], in assay [5], in [16] and in assay [6] was “inactive” each time. Besides, the Potency result (with Aromatase (Homo sapiens); in [7]; in assay [8]; in [9]; in assay [10]; in assay [11]) was “inactive” in each case. For the same compound, the Potency result in [12] and in assay [13] was “inactive” throughout. The call in assay [3] and in [14] was inactive.
As for `O=c1cc[nH]c(=O)[nH]1`, the Potency result in [1], in assay [17], in assay [6], in assay [8], in assay [11] and in [12] was “inactive” throughout. The Potency result in assay [13] is “inactive”. Moreover, the compound was called inactive in assay [18], in assay [3], in assay [14] and in [15].
With `NCCNc1cccc2ccccc12`, the Potency in [1] is 27.3 µM (active) and 29.9 µM (active); in [17], 26.6 µM (active) and 54.4 µM (active) and 59.6 µM (active); in [19] it was 29.8 µM (active) and 54.4 µM (active) and 66.9 µM (active). In addition, the call in assay [18], in assay [3], in [14] and in assay [15] was inactive. Moreover, the Potency entry (with Aromatase (Homo sapiens); in [7]; in assay [9]; in assay [13]) was “inactive” each time.
For the compound `CCCCOCCOCCSC#N`, the Potency entry (in assay [1]; in [6]; in the assay with Aromatase (Homo sapiens); in assay [7]; in assay [8]; in assay [9]) was “inactive” in each case. For the same compound, the Potency entry in [11], in assay [12] and in [13] was “inactive” throughout. The compound was classed as inactive in [3] and in assay [14].
For the compound `CC1=C(/C=C/C(C)=C/C=C/C(C)=C/C(=O)O)C(C)(C)CCC1`, the Potency entry (in assay [1]; in assay [6]; with Aromatase (Homo sapiens); in [7]; in assay [19]; in assay [8]) was “inactive” each time. In addition, the Potency result in assay [11] and in assay [13] was “inactive” in each case. Also, in assay [3], the call was inactive. Besides, the Potency in [16] was 335 nM (active) and 77 nM (active); in [9] it was 0.535 µM (active).
In the case of `CCCCOC(=O)CCCCCCCCC(=O)OCCCC`, the Potency entry in assay [17], in assay [2], in assay [4], in [5], in assay [16] and in assay [6] was “inactive” in each case. Also, the Potency result (in the assay with Aromatase (Homo sapiens); in [7]; in assay [19]; in assay [8]; in [9]; in assay [10]) was “inactive” each time. In addition, the Potency result in [11], in assay [12] and in [13] was “inactive” throughout. Besides, the result in [18], in assay [3], in [14] and in assay [15] was inactive.
Turning to `O=[N+]([O-])c1ccc(O)cc1`, the Potency in assay [1] was 61.1 µM (active); in assay [7], 63.5 µM (active); in assay [8], 54.5 µM (active) and inactive. In addition, the Potency result (in assay [2]; in [4]; in [5]; in [16]; in assay [6]; in the assay with Aromatase (Homo sapiens)) was “inactive” throughout. Moreover, the Potency result in assay [9], in [10], in [11], in [12] and in assay [13] was “inactive” in each case. Moreover, the compound was classed as inactive in [3], in [14] and in assay [15].
Take `O=C1CCCCCN1`: the Potency entry (in assay [1]; in assay [17]; in assay [6]; in the assay with Aromatase (Homo sapiens); in [7]; in assay [8]) was “inactive” each time. Moreover, the Potency entry in assay [9], in assay [10], in assay [11], in assay [12] and in assay [13] was “inactive” each time. Besides, the call in [18], in [3], in assay [14] and in assay [15] was inactive.
